# Source: paper PMC7862700, “An all-to-all approach to the identification of sequence-specific readers for epigenetic DNA modifications on cytosine”
# Assays:
# Assay in all cases: DAPPL (digital affinity profiling via proximity ligation, sequencing); 10 mM Tris-HCl pH 7.5, 50 mM NaCl, 1 mM DTT, 4% glycerol, room temperature, 30 min; GST-TFs on glutathione beads, 16-mer random dsDNA library, 0.1% formaldehyde crosslink after washing; high values mean tight binding
# FEV = target: T1, FEV (Homo sapiens, UniProt Q99581 1-238); conditions: protein: recombinant; tags: N-terminal GST; dsDNA, one strand shown
# T1 sequence: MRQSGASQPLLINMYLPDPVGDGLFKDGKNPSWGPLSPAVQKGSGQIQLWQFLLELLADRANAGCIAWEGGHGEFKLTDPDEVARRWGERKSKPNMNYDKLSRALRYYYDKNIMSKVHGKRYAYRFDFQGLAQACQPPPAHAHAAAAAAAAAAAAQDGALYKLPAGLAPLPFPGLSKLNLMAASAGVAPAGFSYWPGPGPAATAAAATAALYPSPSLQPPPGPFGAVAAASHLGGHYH
# In short: (§1)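 Binding signal is each hexamer's read frequency for a factor divided by its frequency in the tag-only sample. The factors were GST-fused human transcription factors from yeast, captured on glutathione beads, DNA-barcoded and pooled with that sample. Pools were incubated with 200 nmole of a random double-stranded 16-mer DNA library in Tris/NaCl/DTT/glycerol buffer at room temperature for 30 min, then washed, crosslinked with 0.1% formaldehyde, proximity-ligated with BsaI/T4 ligase (1 h, 37 °C), PCR-amplified and sequenced on an Illumina NextSeq500.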
# ETV5 = ETV5 (Homo sapiens, UniProt P41161 1-510); conditions: protein: recombinant; tags: N-terminal GST; dsDNA, one strand shown
# Chain of ETV5 (P41161 whole entry): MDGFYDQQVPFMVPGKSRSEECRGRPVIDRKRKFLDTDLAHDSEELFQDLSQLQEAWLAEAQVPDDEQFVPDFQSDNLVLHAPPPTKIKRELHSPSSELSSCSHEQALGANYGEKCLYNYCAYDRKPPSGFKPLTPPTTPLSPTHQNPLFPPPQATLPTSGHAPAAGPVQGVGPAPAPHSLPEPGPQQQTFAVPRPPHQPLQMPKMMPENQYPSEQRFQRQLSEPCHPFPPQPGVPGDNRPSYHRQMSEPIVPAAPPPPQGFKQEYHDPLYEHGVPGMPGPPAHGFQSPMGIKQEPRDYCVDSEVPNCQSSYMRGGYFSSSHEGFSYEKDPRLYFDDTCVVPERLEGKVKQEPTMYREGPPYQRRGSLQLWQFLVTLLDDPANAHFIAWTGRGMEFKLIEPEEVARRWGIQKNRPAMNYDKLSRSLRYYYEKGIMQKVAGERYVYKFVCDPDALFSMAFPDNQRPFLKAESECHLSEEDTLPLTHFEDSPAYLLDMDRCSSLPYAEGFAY
# In short: as §1
# HSF1 = HSF1 (Homo sapiens, UniProt Q00613 1-529); conditions: protein: recombinant; tags: N-terminal GST; chain copies: 3; dsDNA, one strand shown
# Chain of HSF1 (Q00613 whole entry): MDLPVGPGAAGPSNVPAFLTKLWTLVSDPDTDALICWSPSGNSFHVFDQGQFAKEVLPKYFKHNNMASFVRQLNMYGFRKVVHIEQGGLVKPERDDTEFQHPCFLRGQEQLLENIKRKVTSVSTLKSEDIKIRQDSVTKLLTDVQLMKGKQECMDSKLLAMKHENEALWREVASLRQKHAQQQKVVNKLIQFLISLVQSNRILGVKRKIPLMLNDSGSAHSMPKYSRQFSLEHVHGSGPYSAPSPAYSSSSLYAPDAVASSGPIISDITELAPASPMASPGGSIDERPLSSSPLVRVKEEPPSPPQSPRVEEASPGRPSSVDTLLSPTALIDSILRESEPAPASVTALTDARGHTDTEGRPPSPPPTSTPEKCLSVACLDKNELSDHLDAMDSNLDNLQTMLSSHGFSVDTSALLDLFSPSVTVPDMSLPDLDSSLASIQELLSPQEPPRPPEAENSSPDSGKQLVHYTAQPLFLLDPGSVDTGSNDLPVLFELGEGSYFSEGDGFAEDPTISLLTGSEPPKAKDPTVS
# In short: as §1
# SPIC = target: T2, SPIC (Homo sapiens, UniProt Q8N5J4 1-248); conditions: protein: recombinant; tags: N-terminal GST; dsDNA, one strand shown
# T2 sequence: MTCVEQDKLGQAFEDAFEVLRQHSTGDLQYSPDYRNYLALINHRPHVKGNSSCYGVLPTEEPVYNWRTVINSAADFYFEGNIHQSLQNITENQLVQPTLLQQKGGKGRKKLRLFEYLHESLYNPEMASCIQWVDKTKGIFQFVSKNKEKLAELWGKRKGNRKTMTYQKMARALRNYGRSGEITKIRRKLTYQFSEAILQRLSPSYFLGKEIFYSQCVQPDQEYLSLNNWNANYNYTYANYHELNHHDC
# In short: as §1
# ELF4 = ELF4 (Homo sapiens, UniProt Q99607 1-663); conditions: protein: recombinant; tags: N-terminal GST; dsDNA, one strand shown
# Chain of ELF4 (Q99607 whole entry): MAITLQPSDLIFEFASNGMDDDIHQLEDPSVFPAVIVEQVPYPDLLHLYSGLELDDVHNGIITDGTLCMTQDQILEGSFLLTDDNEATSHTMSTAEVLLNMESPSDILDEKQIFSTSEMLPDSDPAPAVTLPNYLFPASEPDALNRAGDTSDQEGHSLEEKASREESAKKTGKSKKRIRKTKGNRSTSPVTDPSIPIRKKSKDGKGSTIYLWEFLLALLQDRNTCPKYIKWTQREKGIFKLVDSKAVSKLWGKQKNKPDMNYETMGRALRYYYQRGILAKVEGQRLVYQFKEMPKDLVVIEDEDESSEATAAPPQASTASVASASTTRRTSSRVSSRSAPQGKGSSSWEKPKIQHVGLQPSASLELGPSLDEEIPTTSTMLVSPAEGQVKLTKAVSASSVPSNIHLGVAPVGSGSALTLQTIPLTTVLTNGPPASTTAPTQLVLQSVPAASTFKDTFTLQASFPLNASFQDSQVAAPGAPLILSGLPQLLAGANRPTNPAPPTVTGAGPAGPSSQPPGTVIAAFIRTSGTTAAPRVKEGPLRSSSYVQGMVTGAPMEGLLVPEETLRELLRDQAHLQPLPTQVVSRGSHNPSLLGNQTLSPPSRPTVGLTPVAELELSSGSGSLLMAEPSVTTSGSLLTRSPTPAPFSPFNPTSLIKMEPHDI
# In short: as §1
# ELK4 = target: T3, ELK4 (Homo sapiens, UniProt P28324-2 1-405); conditions: protein: recombinant; tags: N-terminal GST; dsDNA, one strand shown
# T3 sequence: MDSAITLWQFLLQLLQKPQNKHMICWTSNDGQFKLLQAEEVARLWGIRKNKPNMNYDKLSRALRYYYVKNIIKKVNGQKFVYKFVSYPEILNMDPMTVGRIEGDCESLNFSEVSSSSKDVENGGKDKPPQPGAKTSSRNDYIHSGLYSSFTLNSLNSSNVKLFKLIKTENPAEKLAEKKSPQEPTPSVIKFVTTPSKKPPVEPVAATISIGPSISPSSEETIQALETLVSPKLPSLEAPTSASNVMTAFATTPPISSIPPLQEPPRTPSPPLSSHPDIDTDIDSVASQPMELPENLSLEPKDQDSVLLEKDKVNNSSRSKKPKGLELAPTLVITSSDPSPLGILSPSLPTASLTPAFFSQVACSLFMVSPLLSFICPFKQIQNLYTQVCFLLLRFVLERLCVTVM
# In short: as §1
# ETV2 = target: T4, ETV2 (Homo sapiens, UniProt O00321 1-342); conditions: protein: recombinant; tags: N-terminal GST; dsDNA, one strand shown
# T4 sequence: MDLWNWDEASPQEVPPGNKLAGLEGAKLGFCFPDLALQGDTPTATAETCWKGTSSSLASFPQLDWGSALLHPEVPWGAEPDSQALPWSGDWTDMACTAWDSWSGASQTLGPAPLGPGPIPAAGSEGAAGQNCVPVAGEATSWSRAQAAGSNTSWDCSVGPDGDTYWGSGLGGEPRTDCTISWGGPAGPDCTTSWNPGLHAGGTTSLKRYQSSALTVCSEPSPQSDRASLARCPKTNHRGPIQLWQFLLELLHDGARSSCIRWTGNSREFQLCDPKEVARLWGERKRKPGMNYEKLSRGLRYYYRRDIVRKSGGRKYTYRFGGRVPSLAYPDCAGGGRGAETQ
# In short: as §1
# ELF3 = target: T5, ELF3 (Homo sapiens, UniProt P78545 1-371); conditions: protein: recombinant; tags: N-terminal GST; dsDNA, one strand shown
# T5 sequence: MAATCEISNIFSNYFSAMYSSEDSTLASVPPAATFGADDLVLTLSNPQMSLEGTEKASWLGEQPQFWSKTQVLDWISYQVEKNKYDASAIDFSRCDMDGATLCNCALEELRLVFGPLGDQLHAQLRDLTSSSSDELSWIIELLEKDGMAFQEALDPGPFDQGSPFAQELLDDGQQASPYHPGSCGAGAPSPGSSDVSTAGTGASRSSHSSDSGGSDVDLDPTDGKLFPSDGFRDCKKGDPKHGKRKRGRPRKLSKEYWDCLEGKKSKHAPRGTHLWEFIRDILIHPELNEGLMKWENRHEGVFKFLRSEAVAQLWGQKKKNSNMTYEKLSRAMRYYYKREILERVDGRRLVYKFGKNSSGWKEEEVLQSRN
# In short: as §1
# CRX = CRX (Homo sapiens, UniProt O43186 1-299); conditions: protein: recombinant; tags: N-terminal GST; dsDNA, one strand shown
# Chain of CRX (O43186 whole entry): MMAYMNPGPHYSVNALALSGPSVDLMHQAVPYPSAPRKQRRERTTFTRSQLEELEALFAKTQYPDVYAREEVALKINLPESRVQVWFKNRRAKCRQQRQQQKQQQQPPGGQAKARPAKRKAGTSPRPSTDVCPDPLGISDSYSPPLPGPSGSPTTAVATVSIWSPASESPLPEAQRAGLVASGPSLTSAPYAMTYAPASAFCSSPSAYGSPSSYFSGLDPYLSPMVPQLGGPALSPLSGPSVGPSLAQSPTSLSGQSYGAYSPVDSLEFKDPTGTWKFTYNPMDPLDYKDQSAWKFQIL
# In short: as §1
# ETV1 = ETV1 (Homo sapiens, UniProt P50549 1-477); conditions: protein: recombinant; tags: N-terminal GST; dsDNA, one strand shown
# Chain of ETV1 (P50549 whole entry): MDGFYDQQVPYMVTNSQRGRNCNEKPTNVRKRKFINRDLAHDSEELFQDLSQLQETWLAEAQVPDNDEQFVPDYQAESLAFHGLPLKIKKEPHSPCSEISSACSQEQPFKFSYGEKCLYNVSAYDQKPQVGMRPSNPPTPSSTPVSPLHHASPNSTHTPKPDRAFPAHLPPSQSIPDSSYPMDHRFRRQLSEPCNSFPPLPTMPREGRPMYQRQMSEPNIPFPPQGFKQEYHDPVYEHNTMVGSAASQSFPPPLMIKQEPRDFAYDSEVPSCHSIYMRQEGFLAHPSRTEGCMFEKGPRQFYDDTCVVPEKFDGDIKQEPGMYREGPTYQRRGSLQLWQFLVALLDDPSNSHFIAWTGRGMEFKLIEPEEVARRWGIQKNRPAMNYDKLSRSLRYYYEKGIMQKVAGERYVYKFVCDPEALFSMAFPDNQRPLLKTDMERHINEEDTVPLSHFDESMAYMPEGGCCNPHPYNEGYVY
# In short: as §1
# ERF = target: T6, ERF (Homo sapiens, UniProt P50548 1-548); conditions: protein: recombinant; tags: N-terminal GST; dsDNA, one strand shown
# T6 sequence: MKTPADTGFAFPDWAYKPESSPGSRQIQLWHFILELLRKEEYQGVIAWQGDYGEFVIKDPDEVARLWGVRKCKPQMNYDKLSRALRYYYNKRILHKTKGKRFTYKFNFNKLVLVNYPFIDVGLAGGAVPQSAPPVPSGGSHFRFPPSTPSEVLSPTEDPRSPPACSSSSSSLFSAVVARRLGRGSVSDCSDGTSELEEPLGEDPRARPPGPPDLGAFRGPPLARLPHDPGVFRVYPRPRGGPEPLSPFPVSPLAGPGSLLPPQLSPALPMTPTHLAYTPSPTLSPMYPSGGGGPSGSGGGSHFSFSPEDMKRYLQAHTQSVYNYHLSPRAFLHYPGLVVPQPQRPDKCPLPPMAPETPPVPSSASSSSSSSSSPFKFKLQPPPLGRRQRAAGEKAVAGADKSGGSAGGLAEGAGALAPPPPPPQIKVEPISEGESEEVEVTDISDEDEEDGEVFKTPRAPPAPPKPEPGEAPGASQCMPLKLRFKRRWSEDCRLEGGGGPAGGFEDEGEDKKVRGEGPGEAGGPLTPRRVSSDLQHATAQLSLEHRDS
# In short: as §1
# ETV3L = target: T7, ETV3L (Homo sapiens, UniProt Q6ZN32 1-361); conditions: protein: recombinant; tags: N-terminal GST; dsDNA, one strand shown
# T7 sequence: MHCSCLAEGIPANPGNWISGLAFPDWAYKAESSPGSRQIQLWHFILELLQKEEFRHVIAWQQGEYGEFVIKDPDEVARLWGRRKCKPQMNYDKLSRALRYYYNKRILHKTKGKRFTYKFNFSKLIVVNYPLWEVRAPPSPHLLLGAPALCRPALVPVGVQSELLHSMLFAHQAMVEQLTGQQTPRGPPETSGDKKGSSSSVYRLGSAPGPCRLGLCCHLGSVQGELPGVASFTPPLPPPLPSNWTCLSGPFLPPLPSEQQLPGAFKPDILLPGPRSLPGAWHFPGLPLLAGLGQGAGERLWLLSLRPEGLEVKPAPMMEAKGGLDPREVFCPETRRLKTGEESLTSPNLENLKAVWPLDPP
# In short: as §1
# ETS2 = target: T8, ETS2 (Homo sapiens, UniProt P15036 1-469); conditions: protein: recombinant; tags: N-terminal GST; dsDNA, one strand shown
# T8 sequence: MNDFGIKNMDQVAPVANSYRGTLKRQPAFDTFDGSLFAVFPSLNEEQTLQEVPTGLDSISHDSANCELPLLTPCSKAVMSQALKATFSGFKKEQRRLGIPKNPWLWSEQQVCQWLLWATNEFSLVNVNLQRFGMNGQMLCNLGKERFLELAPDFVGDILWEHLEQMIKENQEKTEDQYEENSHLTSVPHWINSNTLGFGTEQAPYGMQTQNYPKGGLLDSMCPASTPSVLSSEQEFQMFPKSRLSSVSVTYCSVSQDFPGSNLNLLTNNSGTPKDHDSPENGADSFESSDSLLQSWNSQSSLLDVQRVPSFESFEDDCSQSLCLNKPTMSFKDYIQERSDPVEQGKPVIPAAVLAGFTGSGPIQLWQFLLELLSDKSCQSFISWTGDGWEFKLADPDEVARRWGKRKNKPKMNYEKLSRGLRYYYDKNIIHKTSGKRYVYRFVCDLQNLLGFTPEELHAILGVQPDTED
# In short: as §1
# SPDEF = target: T9, SPDEF (Homo sapiens, UniProt O95238 1-335); conditions: protein: recombinant; tags: N-terminal GST; dsDNA, one strand shown
# T9 sequence: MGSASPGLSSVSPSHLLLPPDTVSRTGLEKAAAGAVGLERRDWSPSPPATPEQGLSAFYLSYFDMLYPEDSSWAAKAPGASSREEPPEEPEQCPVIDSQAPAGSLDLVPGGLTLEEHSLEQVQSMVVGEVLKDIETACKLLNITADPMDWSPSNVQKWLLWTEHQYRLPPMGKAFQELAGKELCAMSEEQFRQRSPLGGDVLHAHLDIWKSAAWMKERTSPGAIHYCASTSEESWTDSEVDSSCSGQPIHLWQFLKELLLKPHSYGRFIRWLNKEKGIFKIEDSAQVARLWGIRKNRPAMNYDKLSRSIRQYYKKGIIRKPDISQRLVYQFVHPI
# In short: as §1
# ETV7 = target: T10, ETV7 (Homo sapiens, UniProt Q9Y603 1-341); conditions: protein: recombinant; tags: N-terminal GST; dsDNA, one strand shown
# T10 sequence: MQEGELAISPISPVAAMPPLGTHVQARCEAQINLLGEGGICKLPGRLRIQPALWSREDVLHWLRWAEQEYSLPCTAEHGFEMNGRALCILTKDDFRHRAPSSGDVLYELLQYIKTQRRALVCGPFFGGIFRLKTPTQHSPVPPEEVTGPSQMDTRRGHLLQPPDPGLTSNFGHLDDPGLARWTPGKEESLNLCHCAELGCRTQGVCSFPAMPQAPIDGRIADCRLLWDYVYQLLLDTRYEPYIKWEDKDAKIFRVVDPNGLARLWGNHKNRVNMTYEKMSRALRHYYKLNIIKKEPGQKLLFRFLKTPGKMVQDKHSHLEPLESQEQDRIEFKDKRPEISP
# In short: as §1
# ELF5 = target: T11, ELF5 (Homo sapiens, UniProt Q9UKW6-2 1-255); conditions: protein: recombinant; tags: N-terminal GST; dsDNA, one strand shown
# T11 sequence: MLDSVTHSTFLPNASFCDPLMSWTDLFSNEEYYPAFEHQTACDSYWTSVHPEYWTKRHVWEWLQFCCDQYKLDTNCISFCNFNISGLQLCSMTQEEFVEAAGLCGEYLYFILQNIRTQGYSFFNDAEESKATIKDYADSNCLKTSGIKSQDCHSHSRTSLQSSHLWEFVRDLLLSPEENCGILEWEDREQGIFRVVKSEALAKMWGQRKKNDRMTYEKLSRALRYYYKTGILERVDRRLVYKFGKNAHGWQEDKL
# In short: as §1
# ETV3 = target: T12, ETV3 (Homo sapiens, UniProt P41162-2 1-143); conditions: protein: recombinant; tags: N-terminal GST; dsDNA, one strand shown
# T12 sequence: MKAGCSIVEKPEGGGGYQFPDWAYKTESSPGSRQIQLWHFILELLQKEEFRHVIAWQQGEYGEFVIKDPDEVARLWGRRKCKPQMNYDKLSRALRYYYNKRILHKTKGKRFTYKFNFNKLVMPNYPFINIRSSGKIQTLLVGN
# In short: as §1
# ETV6 = ETV6 (Homo sapiens, UniProt P41212 1-452); conditions: protein: recombinant; tags: N-terminal GST; dsDNA, one strand shown
# Chain of ETV6 (P41212 whole entry): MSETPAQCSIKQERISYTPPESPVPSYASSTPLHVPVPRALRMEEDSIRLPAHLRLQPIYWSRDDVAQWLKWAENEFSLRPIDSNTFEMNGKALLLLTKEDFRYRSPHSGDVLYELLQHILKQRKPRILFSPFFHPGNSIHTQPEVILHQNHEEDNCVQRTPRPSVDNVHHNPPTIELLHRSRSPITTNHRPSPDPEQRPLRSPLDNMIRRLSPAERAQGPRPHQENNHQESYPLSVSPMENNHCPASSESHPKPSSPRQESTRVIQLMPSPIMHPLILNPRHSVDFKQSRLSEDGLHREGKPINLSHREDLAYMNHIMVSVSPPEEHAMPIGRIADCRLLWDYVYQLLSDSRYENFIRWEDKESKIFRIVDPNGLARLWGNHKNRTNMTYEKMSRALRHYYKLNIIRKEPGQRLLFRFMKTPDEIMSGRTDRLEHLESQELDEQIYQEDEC
# In short: as §1
sequence,measurement,setting,value
AAGTTT,binding signal,FEV,"1.35 fold enrichment (6-mer frequency, TF over GST control)"
same,binding signal,ETV5,"1.37 fold enrichment (6-mer frequency, TF over GST control)"
same,binding signal,HSF1,"1.5 fold enrichment (6-mer frequency, TF over GST control)"
same,binding signal,SPIC,"1.29 fold enrichment (6-mer frequency, TF over GST control)"
same,binding signal,ELF4,"1.39 fold enrichment (6-mer frequency, TF over GST control)"
same,binding signal,ELK4,"1.27 fold enrichment (6-mer frequency, TF over GST control)"
same,binding signal,ETV2,"1.44 fold enrichment (6-mer frequency, TF over GST control)"
same,binding signal,ELF3,"1.35 fold enrichment (6-mer frequency, TF over GST control)"
same,binding signal,CRX,"1.38 fold enrichment (6-mer frequency, TF over GST control)"
same,binding signal,ETV1,"1.51 fold enrichment (6-mer frequency, TF over GST control)"
same,binding signal,ERF,"1.39 fold enrichment (6-mer frequency, TF over GST control)"
same,binding signal,ETV3L,"1.46 fold enrichment (6-mer frequency, TF over GST control)"
same,binding signal,ETS2,"1.39 fold enrichment (6-mer frequency, TF over GST control)"
same,binding signal,SPDEF,"1.37 fold enrichment (6-mer frequency, TF over GST control)"
same,binding signal,ETV7,"1.37 fold enrichment (6-mer frequency, TF over GST control)"
same,binding signal,ELF5,"1.55 fold enrichment (6-mer frequency, TF over GST control)"
same,binding signal,ETV3,"1.53 fold enrichment (6-mer frequency, TF over GST control)"
same,binding signal,ETV6,"1.55 fold enrichment (6-mer frequency, TF over GST control)"
